Records with an inconclusive call do not appear. The source made the active and inactive calls. Rule for the calls: active = hit-call score of the fitted dose curve at least 0.9, where 1 is the maximum; inconclusive = response in the unintended direction; inactive = score below 0.9.
Tests used:
[1] = TOX21_p53_BLA_p2_viability: Viability Assessment in the Tox21 HCT-116 p53 Agonism Beta-lactamase Assay, Phase 2 (AID 2283591);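 note: compound exposure lasted 16 h at 37 °C; actives lower the ATP signal meaning cytotoxicity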
In short: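 HCT-116 p53-bla cells (4000/well) rested 5 h at 37C, then received compounds in DMSO (217-fold dilution) for 16 h at 37C, 5% CO2. After the CCF4 read, CellTiter-Glo was added; ATP luminescence was read after 30 min at room temperature.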

[2] = target: Cellular tumor antigen p53 (Homo sapiens) (UniProt P04637); assay: TOX21_p53_BLA_p2_ratio: Tox21 HCT-116 p53 Agonism Beta-lactamase Assay, Ratio, Phase 2 (AID 2283592)
In short: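 HCT116 cells carrying a p53-responsive beta-lactamase reporter were plated, incubated 5 h at 37C, then dosed with compounds in DMSO (217-fold dilution) for 16 h. CCF4-AM substrate was added for 2 h at room temperature; the 460/530 nm emission ratio gave gain-of-signal activity relative to DMSO.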

[3] = TOX21_p53_BLA_p3_viability: Viability Assessment in the Tox21 HCT-116 p53 Agonism Beta-lactamase Assay, Phase 3 (AID 2283593);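 note: cells exposed to compound for 16 h before reading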
In short: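 HCT-116 cells (4000/well) rested 5 h at 37C, then got DMSO compounds by pin tool (217-fold dilution) for 16 h at 37C, 5% CO2. After the bla read, CellTiter-Glo was added and luminescence read at 30 min, room temperature.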

[4] = target: Cellular tumor antigen p53 (Homo sapiens) (UniProt P04637); assay: TOX21_p53_BLA_p3_ratio: Tox21 HCT-116 p53 Agonism Beta-lactamase Assay, Ratio, Phase 3 (AID 2283596)
In short: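 HCT116 p53-bla cells (4000/well) given compound in DMSO (217-fold dilution) after 5 h, incubated 16 h at 37C. CCF4-AM substrate 2 h at room temperature; 460/530 nm emission ratio, gain fitted against DMSO.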

[5] = TOX21_p53_BLA_p4_viability: Viability Assessment in the Tox21 HCT-116 p53 Agonism Beta-lactamase Assay, Phase 4 (AID 2283597);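 note: hits lower the luminescence signal meaning cytotoxicity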
In short: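 HCT116 p53-bla cells (4000/well) rested 5 h at 37C, then received compounds in DMSO (217-fold dilution) for 16 h at 37C, 5% CO2. CellTiter-Glo was added after the CCF4-AM read, and luminescence was read after 30 min at room temperature.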

[6] = target: Cellular tumor antigen p53 (Homo sapiens) (UniProt P04637); assay: TOX21_p53_BLA_p5_ratio: Tox21 HCT-116 p53 Agonism Beta-lactamase Assay, Ratio, Phase 5 (AID 2283599)
In short: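 HCT-116 cells carrying a p53-inducible beta-lactamase reporter were seeded at 4000 cells/well and dosed after 5 h with compound in DMSO (217-fold dilution). After 16 h at 37C, CCF4-AM substrate was added for 2 h, and the 460/530 nm emission ratio was scored as gain-of-signal versus DMSO.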

[7] = TOX21_p53_BLA_p5_viability: Viability Assessment in the Tox21 HCT-116 p53 Agonism Beta-lactamase Assay, Phase 5 (AID 2283600)
In short: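 Cells were plated at 4000/well, rested 5 h at 37C, then given compounds in DMSO (217-fold dilution) for 16 h at 37C, 5% CO2. Following the CCF4-AM beta-lactamase read, CellTiter-Glo was added and luminescence was read after 30 min at room temperature.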

[8] = target: Cellular tumor antigen p53 (Homo sapiens) (UniProt P04637); assay: TOX21_p53_BLA_p4_ratio: Tox21 HCT-116 p53 Agonism Beta-lactamase Assay, Ratio, Phase 4 (AID 2283601)
In short: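 HCT116 cells carrying an inducible beta-lactamase reporter were plated at 4000 cells/well, rested 5 h, then exposed to compounds in DMSO (217-fold dilution) for 16 h at 37C. CCF4-AM substrate was loaded 2 h at room temperature; 460/530 nm emission ratio scored gain-of-signal versus DMSO.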

Measured: AC50

Sequence of Cellular tumor antigen p53 (Homo sapiens) (P04637 whole entry, looked up): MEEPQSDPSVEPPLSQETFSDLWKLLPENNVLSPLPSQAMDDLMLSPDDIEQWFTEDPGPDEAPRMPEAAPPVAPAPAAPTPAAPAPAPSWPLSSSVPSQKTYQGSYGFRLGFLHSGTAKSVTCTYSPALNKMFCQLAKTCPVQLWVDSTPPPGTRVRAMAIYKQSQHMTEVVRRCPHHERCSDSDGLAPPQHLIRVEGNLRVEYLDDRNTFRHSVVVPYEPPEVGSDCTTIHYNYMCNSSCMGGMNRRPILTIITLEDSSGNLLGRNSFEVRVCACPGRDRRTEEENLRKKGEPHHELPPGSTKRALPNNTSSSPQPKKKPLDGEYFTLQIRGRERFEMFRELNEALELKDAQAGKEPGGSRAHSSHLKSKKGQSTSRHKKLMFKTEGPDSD

COc1cc(O)cc(O)c1
inactive: all assays above

CN1CCN(CCCN2c3ccccc3Sc3ccc(C(F)(F)F)cc32)CC1
active: [1] 36.4 µM | [5] 33.9 µM | [8] 43.1 µM
inactive: all other assays above

CN1[C@@H](CC(=O)c2ccccc2)CCC[C@H]1C[C@H](O)c1ccccc1
inactive: all assays above

CC(C)(C#N)Nc1nc(Cl)nc(NC2CC2)n1
inactive: all assays above

NCCOCCN
inactive: all assays above

O=C(O)c1ccc(-n2nc(-c3ccccc3O)nc2-c2ccccc2O)cc1
inactive: all assays above

O=C(O)c1cc(N=Nc2ccc([N+](=O)[O-])cc2)ccc1O
active: [1] 84.1 µM | [3] 45.4 µM | [5] 29.6 µM
inactive: all other assays above

Cc1c(Cl)cccc1Nc1ccccc1C(=O)O
active: [1] 5.79 µM | [2] 19.4 µM | [3] 23 µM | [4] 21.1 µM | [5] 10.2 µM | [6] 21.6 µM | [8] 17.7 µM
inactive: [7]

CC[C@H]1CN2CCc3cc(OC)c(OC)cc3[C@@H]2C[C@@H]1C[C@H]1NCCc2cc(OC)c(OC)cc21
inactive: all assays above

Nc1nc(Cl)nc2c1ncn2[C@@H]1O[C@H](CO)[C@@H](O)[C@@H]1F
active: [2] 0.119 µM | [4] 0.117 µM | [6] 0.112 µM | [8] 0.155 µM
inactive: [1] | [3] | [5] | [7]

CC(=O)O[C@H]1CC[C@@]2(C)C(=CC[C@H]3[C@@H]4CC[C@H](C(C)=O)[C@@]4(C)CC[C@@H]32)C1
inactive: all assays above

CCCC(c1cc(C(C)(C)C)c(O)cc1C)c1cc(C(C)(C)C)c(O)cc1C
active: [1] 15 µM | [2] 32.8 µM | [3] 19.5 µM | [4] 30.6 µM | [5] 9.81 µM | [6] 32.2 µM | [7] 17.2 µM | [8] 19.7 µM

N[C@@H](COP(=O)(O)O)C(=O)O
inactive: all assays above

COc1ccccc1N1CCN(CC(O)COc2cccc3ccccc23)CC1 (stereo not drawn)
active: [5] 23 µM
inactive: all other assays above

CSc1ccc2c(c1)C(N1CCN(C)CC1)Cc1ccccc1S2 (stereo not drawn)
inactive: [4] | [6]
active: [1] 36.3 µM | [2] 44.4 µM | [3] 37.8 µM | [5] 34.5 µM | [7] 38.3 µM | [8] 42.4 µM

CC[C@H](C)[C@H]1O[C@]2(CC[C@@H]1C)C[C@@H]1C[C@@H](C/C=C(\C)[C@@H](O[C@H]3C[C@H](OC)[C@@H](O[C@H]4C[C@H](OC)[C@@H](O)[C@H](C)O4)[C@H](C)O3)[C@@H](C)/C=C/C=C3\CO[C@@H]4[C@H](O)C(C)=C[C@@H](C(=O)O1)[C@]34O)O2
active: [1] 5.51 µM | [2] 17.6 µM | [3] 6.87 µM | [4] 14.5 µM | [5] 6.4 µM | [6] 8.8 µM | [7] 7.23 µM | [8] 9.63 µM

Brc1ccccc1-c1ccccc1
inactive: all assays above

CCCCC(CC)CN1CN(CC(CC)CCCC)CC(C)(N)C1 (stereo not drawn)
inactive: all assays above

COc1cc2[nH]c(=O)[nH]c(=O)c2cc1OC
inactive: all assays above

CC[C@@]1([C@@H]2O[C@@H]([C@H]3O[C@@](O)(CO)[C@H](C)C[C@@H]3C)C[C@@H]2C)CC[C@H]([C@]2(C)CC[C@]3(C[C@H](O)[C@@H](C)[C@@H]([C@@H](C)[C@@H](OC)[C@H](C)C(=O)O)O3)O2)O1 (stereo in doubt)
inactive: all assays above

CCCCCCCCC1CO1 (stereo not drawn)
inactive: all assays above

O=C(O)c1cc(O)c(O)c(O)c1
inactive: all assays above

CC(=O)NCc1c(I)c(NC(C)=O)c(I)c(C(=O)O)c1I
inactive: all assays above

O=C(Nc1ccc(Cl)cc1)Nc1ccc(Cl)c(C(F)(F)F)c1
active: [1] 32.8 µM | [2] 5.23 µM | [4] 11.2 µM | [5] 33.1 µM | [6] 19.5 µM | [7] 39.6 µM | [8] 6.95 µM
inactive: [3]

CCC(C)n1ncn(-c2ccc(N3CCN(c4ccc(OC[C@H]5CO[C@](Cn6cncn6)(c6ccc(Cl)cc6Cl)O5)cc4)CC3)cc2)c1=O (stereo partly drawn)
inactive: all assays above

CO[C@H]1/C=C/O[C@@]2(C)Oc3c(C)c(O)c4c(O)c(c(/C=N/N5CCN(C6CCCC6)CC5)c(O)c4c3C2=O)NC(=O)/C(C)=C\C=C\[C@H](C)[C@H](O)[C@@H](C)[C@@H](O)[C@@H](C)[C@H](OC(C)=O)[C@@H]1C
active: [1] 33.8 µM | [2] 43.8 µM | [3] 35.3 µM | [4] 42.8 µM | [5] 37.2 µM | [6] 43.2 µM | [7] 42.8 µM | [8] 36.8 µM

CCOc1ccc([N+](=O)[O-])cc1
inactive: [1] | [2]
active: [3] 70.9 µM | [4] 80.9 µM | [5] 46.7 µM | [6] 84.9 µM | [7] 61.1 µM | [8] 81.5 µM

C(=C\c1ccccc1)/CN1CCN(C(c2ccccc2)c2ccccc2)CC1
inactive: all assays above

CC1CC(OC(=O)C(O)c2ccccc2)CC(C)(C)C1 (stereo not drawn)
inactive: all assays above

CCCCCCCCCCCCCCCC(=O)O[C@@H]1[C@@H](O)[C@@H](O)[C@@H]([C@H](NC(=O)[C@@H]2C[C@@H](CCC)CN2C)[C@H](C)Cl)O[C@@H]1SC
inactive: all assays above

NC(=O)NS(=O)(=O)c1ccc(N)cc1
inactive: all assays above

Source: PubChem BioAssay (EPA / NIEHS)
